Test results reported in PubChem BioAssay (NCI).
About 79,000 compounds went through this panel and 15% of them were active in at least one assay; those are over-represented in the sample as a whole. Active and inactive are the calls of the source. No stated cut-off is given here; in the data, active means growth inhibition above about 70%; inactive means the rest.

Tests used:
[1] = NCI Yeast Anticancer Drug Screen. Data for the rad52 strain (AID 147);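 further: 0% = growth of vehicle-treated control cultures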; settings: S. cerevisiae rad52 mutant growth inhibition, active compounds read high
Summary of the method: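 Read-out: growth inhibition versus vehicle-treated controls. Cells were a DNA repair-deficient yeast strain treated with compounds.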

[2] = NCI Yeast Anticancer Drug Screen. Data for the wt1 strain (AID 149);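 further: 0% = growth of vehicle-treated wt1 cultures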; settings: S. cerevisiae wt1 strain (SPY 50644) growth inhibition, active compounds read high
Summary of the method: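 Vehicle-normalised growth inhibition; strain wt1; compound exposure.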

[3] = NCI Yeast Anticancer Drug Screen. Data for the rad50EPP+ strain (AID 151);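 further: 0% = growth of vehicle-treated control cultures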; settings: S. cerevisiae rad50 mutant strain, active compounds read high
Summary of the method: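 Growth inhibition read against vehicle controls in rad50EPP+ yeast, a strain altered in DNA damage repair, after compound exposure.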

[4] = NCI Yeast Anticancer Drug Screen. Data for the mgt1 strain (AID 153); settings: S. cerevisiae mgt1 mutant growth inhibition, active compounds read high
Summary of the method: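 mgt1 yeast grown with test compound; read-out is growth inhibition versus vehicle-treated cultures.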

[5] = NCI Yeast Anticancer Drug Screen. Data for the rad50 strain (AID 155);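 further: 0% = growth of vehicle-only cultures of the same strain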; settings: S. cerevisiae rad50 strain growth inhibition, active compounds read high
Summary of the method: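 A DNA repair-deficient yeast mutant serves as the test organism; compound-induced growth inhibition is calculated against vehicle-treated cells.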

[6] = NCI Yeast Anticancer Drug Screen. Data for the mec2-1 strain (AID 157); settings: S. cerevisiae mec2-1 strain, active compounds read high
Summary of the method: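 Yeast mec2-1 mutant treated with compound. Readout: growth inhibition vs vehicle controls.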

[7] = NCI Yeast Anticancer Drug Screen. Data for the rad14 strain (AID 159);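 further: 0% = growth of vehicle-treated control cultures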; settings: S. cerevisiae rad14 strain growth inhibition, active compounds read high
Summary of the method: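 Vehicle-treated cultures served as the baseline for growth inhibition of a DNA repair-mutant yeast strain exposed to each compound.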

[8] = NCI Yeast Anticancer Drug Screen. Data for the sgs1 mgt1 strain (AID 161);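 further: 0% = growth of cultures given vehicle only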; settings: S. cerevisiae sgs1 mgt1 strain, active compounds read high
Summary of the method: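 Mutant yeast exposed to compound; growth scored against vehicle-only wells.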

[9] = NCI Yeast Anticancer Drug Screen. Data for the CLN2oe strain (AID 163);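 further: 0% = growth of vehicle-only control cultures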; settings: S. cerevisiae CLN2oe strain, active compounds read high
Summary of the method: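 Read-out: yeast growth inhibition, expressed relative to vehicle-only controls. The strain bears an engineered cell-cycle alteration.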

[10] = NCI Yeast Anticancer Drug Screen. Data for the cln2 rad14 strain (AID 165);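 further: 0% = growth equal to vehicle treated cultures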; settings: S. cerevisiae cln2 rad14 strain, active compounds read high
Summary of the method: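 cln2 rad14 yeast strain; compound exposure; growth inhibition read vs vehicle controls.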

[11] = NCI Yeast Anticancer Drug Screen. Data for the bub3 strain (AID 167); settings: S. cerevisiae bub3 mutant strain, active compounds read high
Summary of the method: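 Inhibition values come from growth of compound-treated mutant yeast normalised to vehicle-treated controls.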

[12] = NCI Yeast Anticancer Drug Screen. Data for the wt2 strain (AID 169);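 further: 0% = growth of vehicle-treated yeast cultures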; settings: S. cerevisiae wt2 strain growth inhibition, active compounds read high
Summary of the method: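 Read-out: growth inhibition versus vehicle-treated control cultures after compound exposure of the yeast strain.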

[13] = NCI Yeast Anticancer Drug Screen. Data for the mlh1 strain (AID 171);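 further: 0% = growth of vehicle-treated control cultures of the same strain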; settings: S. cerevisiae mlh1 strain growth inhibition, active compounds read high
Summary of the method: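 Read-out: growth inhibition versus vehicle controls. Strain: engineered yeast with a defined DNA repair or cell cycle defect, compound-treated.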

[14] = NCI Yeast Anticancer Drug Screen. Data for the sgs1 strain (AID 173);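 further: 0% = growth of vehicle-only control cultures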; settings: S. cerevisiae sgs1 mutant, active compounds read high
Summary of the method: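 Read-out: yeast growth inhibition relative to vehicle controls, following compound exposure of a strain with a defined DNA repair/cell cycle alteration.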

[15] = NCI Yeast Anticancer Drug Screen. Data for the mlh1 rad18 strain (AID 175); settings: S. cerevisiae mlh1 rad18 strain growth inhibition, active compounds read high
Summary of the method: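 Yeast w/ defined DNA-repair lesions; compound exposure; growth vs vehicle controls → % inhibition.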

[16] = NCI Yeast Anticancer Drug Screen. Data for the rad18 strain (AID 177); settings: S. cerevisiae rad18 mutant growth inhibition, active compounds read high
Summary of the method: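 Readout: growth inhibition vs vehicle controls. Cells: genetically altered yeast strain, DNA repair defect.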

[17] = at 5.0 µM (retest, dose inferred, filed as 0.5)
[18] = at 50.0 µM (retest, dose inferred, filed as 5.0)

Measured: growth inhibition

CCN(CC)CCC(=O)c1ccc(Oc2ccc(F)cc2)cc1
inactive: [1]; at 1.2 µM -23% | [1]; at 3.7 µM -26% | [1]; at 11.0 µM -40% | [1]; at 33.0 µM 8% | [2]; at 1.2 µM -11% | [2]; at 3.7 µM 23% | [2]; at 11.0 µM 21% | [2]; at 33.0 µM -5% | [3]; at 1.2 µM -9% | [3]; at 3.7 µM -30% | [3]; at 11.0 µM 9% | [3]; at 33.0 µM 36% | [4]; at 1.2 µM 49% | [4]; at 3.7 µM 59% | [5]; at 1.2 µM -5% | [5]; at 3.7 µM -21% | [5]; [17] 46% | [5]; at 11.0 µM -17% | [5]; at 33.0 µM 2% | [5]; at 50.0 µM 57% | [6]; at 1.2 µM 17% | [6]; at 3.7 µM 35% | [6]; [17] 41% | [6]; at 11.0 µM 42% | [6]; at 33.0 µM 52% | [6]; at 50.0 µM 44.5% | [7]; at 1.2 µM 5% | [7]; at 3.7 µM 39% | [7]; at 11.0 µM 51% | [8]; [17] 62% | [8]; [18] 66% | [9]; at 1.2 µM 10% | [9]; at 3.7 µM 17% | [9]; at 11.0 µM 35% | [9]; at 33.0 µM 54% | [9]; at 100.0 µM 68% | [10]; [17] 21% | [10]; [18] 3% | [10]; at 50.0 µM 32.9% | [11]; at 1.2 µM 35% | [11]; at 3.7 µM 46% | [11]; [17] 55% | [11]; at 11.0 µM 58% | [11]; [18] 47% | [11]; at 50.0 µM 69.6% | [12]; at 1.2 µM 17% | [12]; at 3.7 µM 21% | [12]; at 11.0 µM 41% | [13]; at 1.2 µM 34% | [13]; at 3.7 µM 37% | [13]; at 11.0 µM 58% | [14]; at 1.2 µM -12% | [14]; at 3.7 µM -2% | [14]; at 11.0 µM 11% | [14]; at 33.0 µM 59% | [15]; [17] 65% | [15]; at 50.0 µM 47.5% | [16]; at 1.2 µM 4% | [16]; at 3.7 µM 26% | [16]; at 11.0 µM 27% | [16]; at 33.0 µM 52%
active: [1]; at 100.0 µM 83% | [2]; at 100.0 µM 80% | [3]; at 100.0 µM 93% | [4]; at 11.0 µM 76% | [4]; at 33.0 µM 92% | [4]; at 100.0 µM 94% | [5]; [18] 82% | [5]; at 100.0 µM 87% | [6]; [18] 87% | [6]; at 100.0 µM 95% | [7]; at 33.0 µM 79% | [7]; at 100.0 µM 81% | [8]; at 50.0 µM 76.5% | [11]; at 33.0 µM 83% | [11]; at 100.0 µM 97% | [12]; at 33.0 µM 71% | [12]; at 100.0 µM 80% | [13]; at 33.0 µM 73% | [13]; at 100.0 µM 83% | [14]; at 100.0 µM 96% | [15]; [18] 93% | [16]; at 100.0 µM 96%

O=C1C=CC(=O)c2c(O)c(Nc3ccc(OC(F)(F)F)cc3)c(Cl)c(O)c21
active: [1]; at 100.0 µM 81% | [2]; at 100.0 µM 94% | [3]; at 33.0 µM 70% | [3]; at 100.0 µM 93% | [4]; at 100.0 µM 94% | [5]; at 100.0 µM 89% | [6]; at 33.0 µM 78% | [6]; [18] 79% | [6]; at 100.0 µM 94% | [7]; at 100.0 µM 92% | [8]; at 50.0 µM 73% | [9]; at 100.0 µM 83% | [11]; at 50.0 µM 82.2% | [11]; at 100.0 µM 91% | [12]; at 100.0 µM 93% | [13]; at 100.0 µM 87% | [14]; at 100.0 µM 96% | [15]; [18] 76% | [16]; at 100.0 µM 92%
inactive: [1]; at 1.2 µM 9% | [1]; at 3.7 µM 12% | [1]; at 11.0 µM 17% | [1]; at 33.0 µM 32% | [2]; at 1.2 µM 23% | [2]; at 3.7 µM 22% | [2]; at 11.0 µM 26% | [2]; at 33.0 µM 50% | [3]; at 1.2 µM 2% | [3]; at 3.7 µM 8% | [3]; at 11.0 µM 21% | [4]; at 1.2 µM 9% | [4]; at 3.7 µM 16% | [4]; at 11.0 µM 16% | [4]; at 33.0 µM 50% | [5]; at 1.2 µM -16% | [5]; at 3.7 µM -15% | [5]; [17] 4% | [5]; at 11.0 µM 4% | [5]; at 33.0 µM 67% | [5]; [18] 46% | [5]; at 50.0 µM 42% | [6]; at 1.2 µM -7% | [6]; at 3.7 µM -3% | [6]; [17] 9% | [6]; at 11.0 µM 8% | [6]; at 50.0 µM 46.8% | [7]; at 1.2 µM 2% | [7]; at 3.7 µM 4% | [7]; at 11.0 µM 6% | [7]; at 33.0 µM 32% | [8]; [17] 35% | [8]; [18] 49% | [9]; at 1.2 µM -8% | [9]; at 3.7 µM 0% | [9]; at 11.0 µM -5% | [9]; at 33.0 µM 12% | [10]; [17] 19% | [10]; [18] 32% | [10]; at 50.0 µM 37.9% | [11]; at 1.2 µM -17% | [11]; at 3.7 µM -8% | [11]; [17] 26% | [11]; at 11.0 µM 1% | [11]; at 33.0 µM 48% | [11]; [18] 65% | [12]; at 1.2 µM -5% | [12]; at 3.7 µM -6% | [12]; at 11.0 µM -6% | [12]; at 33.0 µM 21% | [13]; at 1.2 µM 0% | [13]; at 3.7 µM 6% | [13]; at 11.0 µM 13% | [13]; at 33.0 µM 37% | [14]; at 1.2 µM 34% | [14]; at 3.7 µM 32% | [14]; at 11.0 µM 58% | [14]; at 33.0 µM 62% | [15]; [17] 13% | [15]; at 50.0 µM 68.7% | [16]; at 1.2 µM -2% | [16]; at 3.7 µM -2% | [16]; at 11.0 µM 4% | [16]; at 33.0 µM 45%
